This note sets out measurements from the supplement of paper PMC7156485.

± gives the standard deviation of the averaged measurements.
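Note: TDF denotes transformed human dermal fibroblasts of mesenchymal origin.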

This assay deals with HCC1569. The experiment in a line: cell number relative to DMSO (% of DMSO); higher = more cells (less growth inhibition / toxicity). The conditions noted are these: concentration: 10 µM; 24 h. The essentials:
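HCC1569 and TDF cells (800 per well, 384-well plates, RPMI with 10% FBS) were treated with compounds at 10 µM for 24 h at 37 °C, in triplicate. Cells were fixed in 3.7% formaldehyde and stained with a rabbit anti-H1.0 antibody, an AlexaFluor 647 secondary and DAPI; six fields per well were imaged at ×10. H1.0 nuclear intensity or cell number is expressed as percent of the plate DMSO control, taking the median of replicates. HCC1569 values were smoothed for positional effects.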
Compound `O=C(Nc1ccc(Oc2ccnc3[nH]ccc23)c(F)c1)c1cccn(-c2ccc(F)cc2)c1=O` registered a cell number of 102.

`Nc1nnc(-c2cccc(Cl)c2Cl)c(N)n1` [Lamotrigine] returned a cell number of 99.6 ± 2.1.

For `Cn1cnc2c(NCc3ccccc3)nc(NCCO)nc21` [Olomoucine], the cell number is 100.

`Cc1cnc(Nc2ccc(OCCN3CCCC3)cc2)nc1Nc1cccc(S(=O)(=O)NC(C)(C)C)c1` gave a cell number of 67.1.

`NC(CS(=O)O)C(=O)O` [L-Cysteinesulfinic Acid] yielded a cell number of 102.

As for `CC(C=Cc1cccc(Oc2ccc(F)cc2)c1)N(O)C(N)=O` (stereo unspecified), the cell number is 102.

Consider `CC=C1C2C=C(C)CC1(N)c1ccc(=O)[nH]c1C2` (single isomer, unassigned; (-)) [(-)-Huperazine], for which the cell number is 98.2.

`C=C(C)C1CC=C(C(=O)O)CC1` (single isomer, unassigned; (-)) [(-)-Perillic acid] came in with a cell number of 104.

Regarding `COc1ccccc1O` [Guaiacol], the cell number was found to be 103.

In the case of `O=C([O-])C=CC(O)c1ccc(Cl)cc1.[Na+]` (stereo unspecified), the cell number was found to be 105.

Consider `Br.CN=c1nc(-c2ccccc2)n(-c2ccccc2)s1`, for which the cell number worked out at 97.5.

In the case of `CN(C)C(=O)COC(=O)Cc1ccc(OC(=O)c2ccc(N=C(N)N)cc2)cc1.CS(=O)(=O)O`, the cell number was 99.4.

As for `COc1ccc(CC[C@H]2CCC[C@@H](CCc3ccc(OC)cc3)N2C[C@@H](O)CO)cc1.Cl`, the cell number was 101.

Compound `CC(C)C(CO)Nc1nc(Nc2ccc(C(=O)O)c(Cl)c2)c2ncn(C(C)C)c2n1` (stereo unspecified) [Purvalanol B] had a cell number of 101.

For the compound `CCCCCCCCCCCCCCCC(=O)NCCO` [Palmitoylethanolamide], the cell number came out at 104.

The compound `Br.CN(C)CCCC1(c2ccc(F)cc2)OCc2cc(C#N)ccc21` (stereo unspecified) [Citalopram hydrobromide] showed a cell number of 101.

Take `COc1cc(C2Oc3cc(C4Oc5cc(O)cc(O)c5C(=O)C4O)ccc3OC2CO)ccc1O` (stereo unspecified) [Silymarin]: the cell number stood at 102.

Consider `CN=C(NC#N)NCCSCc1nc[nH]c1C` [Cimetidine], for which the cell number came to 102 ± 1.8.

Regarding `CC(=O)NCCOC(=O)[C@H](Oc1cccc(C(F)(F)F)c1)c1ccc(Cl)cc1`, the cell number came to 104.

`C=CCSC[C@H](N)C(=O)O` [(2R)-3-(allylsulfanyl)-2-aminopropanoic acid] showed a cell number of 103.

`CCC=CCC=CCC=CCC=CCC=CCCC(=O)OC(COCCCCCCCCCCCCCCCC)COP(=O)([O-])OCC[N+](C)(C)C` (stereo unspecified) gave a cell number of 105.

`CCN1CCCC1CNC(=O)c1cc(S(N)(=O)=O)ccc1OC` [(S)-(-)-Sulpiride] displayed a cell number of 99.3.

On to `Oc1ccc(-c2c(-c3ccccc3)nn3c(C(F)(F)F)cc(C(F)(F)F)nc23)cc1`, for which the cell number was 67.9.

Consider `CCC1=C(C)CN(C(=O)NCCc2ccc(S(=O)(=O)NC(=O)NC3CCC(C)CC3)cc2)C1=O` (stereo unspecified) [Glimepiride], for which the cell number was determined as 102.

Consider `C=C1CCC2OC2(C)CCC2C1CC2(C)C` (stereo unspecified) [Caryophylline], for which the cell number was 104.

As to `NC(=S)NCCCC(N)C(=O)O` (stereo unspecified) [Thiocitrulline], the cell number worked out at 104.

On to `CC(OC(=O)c1ccc(F)cc1F)C(=O)N(C)C1CCS(=O)(=O)C1` (stereo unspecified) [Cdk2/9 Inhibitor], for which the cell number turned out to be 48.9.

In turn, `CC(=O)c1ccc(S(=O)(=O)NC(=O)NC2CCCCC2)cc1` [Acetohexamide] yielded a cell number of 105.

`COc1ccc(C(=O)/C(Cc2cc(OC)c(OC)c(OC)c2)=C(\C(=O)[O-])c2ccc3c(c2)OCO3)cc1.[Na+]` gave a cell number of 97.7.

As for `Cc1cccc(C)c1OCC(C)N.Cl` (stereo unspecified) [Mexiletene hydrochloride], the cell number came to 104.

The compound `O=c1cc(N2CCOCC2)oc2c1ccc1ccccc12` [NU 7026 - 2-(4-Morpholinyl)-4H-naphthol[1,2-b]pyran-4-one] gave a cell number of 96.

For `C=C(c1ccc(C(=O)O)cc1)c1cc2c(cc1C)C(C)(C)CCC2(C)C` [Bexarotene], the cell number turned out to be 104.

Compound `Nc1cc(=O)nc(N)[nH]1` [2,6-Diamino-4-pyrimidinone] came in with a cell number of 99.3.

Consider `CC(=O)C1(O)CCC2C3CCC4=CC(=O)CCC4(C)C3CCC21C` (stereo unspecified) [17- Hydroxyprogesterone], for which the cell number was determined as 104.

`C[n+]1cc2c3c(ccc2c2ccc4cc5c(cc4c21)OCO5)OCO3` [Sanguinarine] registered a cell number of 93.5.

As for `CCCOc1ccc(C=C2SC(=O)NC2=O)cc1` [PIM1/2 Kinase Inhibitor VI], the cell number was determined as 106.
